Source: PubChem BioAssay
A selection: hits, their analogues and other compounds. The true share with any hit is near 3%.
Ub-GFP proteasome: proteasome inhibitors stabilizing ubiquitin-GFP reporter | 67,000 tested, under 10 active | Potency, µM (highest dose often 45.9 µM), for inactives: at the top dose activation (GFP accumulation), usual class: activators | Ubiquitin-GFP reporter cells, proteasome inhibition, GFP fluorescence; response scale: untreated = 0%, 10 µM MG-132 = 100%; active = well fitted activation curve with a large enough effect, not every such curve was filed as active; inconclusive = small, poorly fitted or top-dose-only effect, or another doubt; inactive = no such curve, though single readings can be large or run the other way; note: potency is the fitted concentration of half-maximal effect
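U2OS cells expressing ubiquitin(G76V)-GFP, seeded overnight in 0.5% FBS medium, then treated 4 hr at 37 C across 46 uM to 2.9 nM. GFP-positive cells counted by laser cytometry (488 ex/515 em); %activity scaled between basal and 10 uM MG-132.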
Tau filament bind: binds recombinant human tau filaments; P10636; recombinant tau filaments, thioflavin S fluorescence, 15 h; filaments grown with octadecylsulfate alongside compound; Potency, µM (top dose mostly 57.1 µM), for inactives: top-dose activity change, negative = inhibition; actives 2% (n = 71,000);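 note: potency is the fitted concentration of half-maximal effect; % is set by controls: 0 for no effect and ±100 for the full control effect; actives lower thioflavin S fluorescence by blocking filaments or displacing dye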
Target sequence (P10636 whole entry, looked up): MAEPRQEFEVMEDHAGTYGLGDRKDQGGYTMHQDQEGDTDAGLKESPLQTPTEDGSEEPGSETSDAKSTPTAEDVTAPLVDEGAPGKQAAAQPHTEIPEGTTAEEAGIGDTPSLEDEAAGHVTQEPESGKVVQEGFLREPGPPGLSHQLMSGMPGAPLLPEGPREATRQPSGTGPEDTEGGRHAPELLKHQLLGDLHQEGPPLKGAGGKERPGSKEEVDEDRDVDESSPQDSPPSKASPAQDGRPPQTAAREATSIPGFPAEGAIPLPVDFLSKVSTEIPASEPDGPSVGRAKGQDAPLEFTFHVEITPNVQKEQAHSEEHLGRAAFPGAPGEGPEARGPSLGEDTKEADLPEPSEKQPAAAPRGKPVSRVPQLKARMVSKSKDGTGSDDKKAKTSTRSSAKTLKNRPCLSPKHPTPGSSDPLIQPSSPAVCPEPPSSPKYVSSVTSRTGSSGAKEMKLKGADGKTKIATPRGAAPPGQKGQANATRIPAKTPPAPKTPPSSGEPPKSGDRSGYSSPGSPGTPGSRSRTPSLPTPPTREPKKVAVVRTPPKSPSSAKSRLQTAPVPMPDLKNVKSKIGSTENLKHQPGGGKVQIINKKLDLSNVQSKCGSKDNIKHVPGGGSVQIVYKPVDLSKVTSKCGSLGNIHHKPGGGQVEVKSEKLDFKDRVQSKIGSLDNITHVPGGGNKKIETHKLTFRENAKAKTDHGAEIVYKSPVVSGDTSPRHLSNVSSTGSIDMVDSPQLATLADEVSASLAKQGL
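Read-out: ThS fluorescence, 450 nm excitation/510 nm emission; lower signal marks blocked filament formation or displaced dye. Tau at 1 uM with 30 uM ODS, 10 uM ThS, 5 mM DTT, 100 mM NaCl, 10 mM HEPES pH 7.4; 15 h, 37 C.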
HBB splicing: hemoglobin beta splicing modulation; Potency, µM (titrated, usually from 46.1 µM), without a hit: at the top dose activation, most hits filed as activators; HBB splicing reporter cell assay, activation; EGFP reporter with mutant IVS2-654 intron; response scale: normalised to 500 nM splice-correcting PNA; actives 0.06% (n = 65,000); note: potency is the fitted concentration of half-maximal effect; 0% is about no effect
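HeLa cells stably expressing EGFP interrupted by mutant beta-globin intron 2 (IVS2-654), 500/well in 2% FCS. Treated with compound for 2 days at 37C. Splicing correction scored as total well GFP intensity (488 nm excitation, 500-520 nm emission); 500 nM antisense PNA served as control.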
Hsp90 Hop PPI: changes Hsp90-Hop TPR2A binding signal, up or down; AlphaScreen TPR2A-His6 binding biotin-Hsp90 C-terminal peptide; Potency, µM (titrated, usually from 57 µM), for the others: top-dose activity change, negative = inhibition; actives 0.44% (n = 71,000); AID 595; active = well fitted curve in either direction with a large enough effect; inconclusive = small, poorly fitted or top-dose-only effect, or another doubt; note: potency is the fitted concentration of half-maximal effect; % is set by controls: 0 for no effect and ±100 for the full control effect
ERK AVP inh: inhibitors of vasopressin-stimulated ERK signaling pathway | Potency, µM (series often up to 57.5 µM), inactives show top-dose activity, negative = inhibition, most hits filed as inhibitors | actives 0.99% (n = 72,000) | HEK293-V1b, vasopressin-stimulated pERK AlphaScreen | AID 995; note: potency is the fitted concentration of half-maximal effect; % is set by controls: 0 for no effect and ±100 for the full control effect; nearly all actives have a fitted effect of over 55% in size
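Phosphorylated ERK1/2 detected via AlphaScreen bead proximity in lysates of V1b-expressing HEK293 cells given 25 nM vasopressin for 5 min after 30 min compound exposure (37 °C). AC50 from Hill equation; basal DMSO 0%, vasopressin 100%.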
Epigenetic mod: derepresses silenced GFP locus in mouse C127i cells; actives 0.09% (n = 68,000); Potency, µM (series often up to 46.1 µM), for the others: at the top dose GFP derepression (activation); AID 597; mouse C127i GFP locus derepression, cytometry, 30 h; note: % of control where 0% means no effect
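Read-out is the number of GFP-positive cells, scored as fluorescent objects 20 to 120 um wide, reflecting derepression of a silenced CMV-GFP reporter in murine C127i cells after 30 h compound exposure at 37 C.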
Active calls of the source: *; i = inactive; ? = inconclusive; · = no result given; ! = not active in a repeat; [ ] = remark or other dose. Unless noted, calls come from the whole dose curve; as a rule, active = well fitted curve in the direction sought with a large enough effect; inconclusive = small, poorly fitted or top-dose-only effect, or another doubt; inactive = no such curve, though single readings can be large; an effect the other way counts as inactive or inconclusive.

SMILES	Ub-GFP proteasome	Tau filament bind	HBB splicing	Hsp90 Hop PPI	ERK AVP inh	Epigenetic mod
CN1CC[C@@]2(CCN3CCc4c(oc5ccccc45)[C@@H]3C2)N(C)C1=O	4%	5%	-1%	-6%	4%	2%
C[C@@]12CCC(=O)C=C1CC[C@H]1[C@H]3CC[C@](O)(C(=O)CO)[C@]3(C)CC[C@@H]12	-7%	-2%	4%	-9%	·	-1%
NC[C@H]1O[C@H](n2cnc3c(N)ncnc32)C[C@@H]1O	-4%[9.17 µM]	-12%[11.4 µM]	4%[9.22 µM]	-1%[11 µM]	9%[11.5 µM]	1%[9.22 µM]
O=C(Nc1ccc2c(c1)OCO2)C1CCN(S(=O)(=O)c2cccs2)CC1	17%	13µM*	3%	-26%	?	0%
CN(C)c1ccc(-c2nc(NCc3cccnc3)c3ccccc3n2)cc1	-3%	i	-1%	-9%	8%	6%[9.22 µM]
COc1cc2c(cc1O)CC[C@@H]1[C@@H]2CC[C@@]2(C)[C@H](O)CC[C@H]12	2%	3%	0%	-8%	3%	-2%
CCOC(=O)c1cc2c(=O)n3ccccc3nc2n(Cc2ccc(Cl)cc2)c1=N	7%	0.5µM*	-1%	-5%	-13%	3%
CN(C)c1cccc(O)c1	·	32µM*	1%	-3%	10%	·
Cc1nn(-c2ccccc2)c2c1C(c1cccnc1)N1C=C(S(=O)(=O)N3CCCCC3)C=CC1=N2 (stereo unspecified)	-8%	16µM*	1%	?	-2%	0%
Cc1cnc(C(=O)Nc2ccc(-n3cnnn3)cc2)cn1	-5%	-5%	1%[57.5 µM]	1%	-11%	3%
Cn1c(C(=O)N2CCCC(C(=O)NCc3cccs3)C2)cc2sccc21 (stereo unspecified)	5%	3%	0%	-2%	?	-2%
Fc1ccc([C@H]2CCNC[C@H]2COc2ccc3c(c2)OCO3)cc1	2%	32µM*	·	-7%	-14%	0%
CCCCc1nc2n[nH]c(N)c2c2c1CCC2	-11%	-12%	4%[1.84 µM]	-5%	16µM*	-2%
C[C@H](CCC(=O)O)[C@H]1CC[C@@H]2[C@@H]3CC[C@H]4C[C@@H](O)CC[C@@]4(C)[C@@H]3C[C@H](O)[C@@]21C	5%[9.17 µM]	5%[11.4 µM]	1%[9.22 µM]	-7%[11 µM]	4%[11.5 µM]	7%[9.22 µM]
N#C/C(C(N)=O)=c1/ccc2c(c1)N1C3=C(CCCC3)CC3CCCCC31N=2 (stereo unspecified)	0%	5µM*	1%[57.5 µM]	?	?	-2%
CC(C)[C@@H](CC(=O)N[C@@H]1CCCC[C@H]1C(=O)N[C@H](CC(=O)N[C@@H](CCC(=O)O)CC(=O)O)Cc1c[nH]c2ccccc12)NC(=O)C[C@H](Cc1c[nH]c2ccccc12)NC(=O)[C@@H]1CNCC[C@H]1N	·	-26%	2%	16µM*	·	·
COc1cccc(Cn2c(=O)c(-c3ccccc3)nc3cncnc32)c1	4%	20µM*	0%	-3%	-15%	3%[9.22 µM]
CSc1nc(C)cc(Nc2ccc(O)c(CN3CCCCC3)c2)n1	-3%[9.17 µM]	-6%[11.4 µM]	0%[9.22 µM]	-5%[11 µM]	-4%[11.5 µM]	-2%[9.22 µM]
CCc1ccc(C2CC(c3ccccc3)Nc3nc(N)nn32)cc1 (stereo unspecified)	0%	143%	-1%	-8%	2%	5%
Nc1c(S(=O)(=O)c2cccs2)c2nc3ccccc3nc2n1Cc1ccc2c(c1)OCO2	-2%	100%	-2%[57.5 µM]	19%	0%	-2%
NCCOC[C@H](N)C(=O)O	-6%[9.17 µM]	1%[11.4 µM]	0%[9.22 µM]	-2%[11 µM]	8%[11.5 µM]	-2%[9.22 µM]
Cc1cc(C(=O)CSC(=S)SC(C)(C)C)ccc1Cl	4%[9.17 µM]	-12%[11.4 µM]	2%[9.22 µM]	-4%[11 µM]	8%[11.5 µM]	2%[9.22 µM]
CN(C)CCNc1ccccn1	6%[9.17 µM]	1%[11.4 µM]	-1%[9.22 µM]	0%[11 µM]	-3%[11.5 µM]	0%[9.22 µM]
NS(=O)(=O)c1ccc(N=Nc2ncccc2O)cc1	-3%[9.17 µM]	-15%[11.4 µM]	0%[9.22 µM]	-24%[11 µM]	-12%[11.5 µM]	-2%[9.22 µM]
O=C(C1CCN(S(=O)(=O)c2cccc3cccnc23)CC1)N1CC=C(c2ccccc2)CC1	-9%	479%	-1%	-4%	25µM*	-5%
SMILES	Ub-GFP proteasome	Tau filament bind	HBB splicing	Hsp90 Hop PPI	ERK AVP inh	Epigenetic mod
O=C(O)c1c(Sc2ccccc2)c2cc(Cl)ccc2n1Cc1ccc(Cl)cc1	·	·	-1%	·	-10%	·
CCOC(=O)C1=C(CS(=O)(=O)c2ccc(F)c(C)c2)NC(=O)NC1c1ccc(O)c(O)c1 (stereo unspecified)	-6%	1%	-1%	-6%[2.3 µM]	25µM*	·
CC(C)CCNC(=O)CCn1nc(-c2ccccc2)ccc1=O	-8%	8%	4%	?	-20%	1%
COc1cc([C@H](O)CO)ccc1O	3%	-7%	0%	-3%	23%	0%
CC(=O)NC1=C(OS(=O)(=O)c2ccc(C)cc2)CN(C)C1=O	-3%[9.17 µM]	6%[11.4 µM]	4%[9.22 µM]	-3%[11 µM]	-14%[11.5 µM]	0%[9.22 µM]
CCc1ccc2c(-c3cccc(Cl)c3)nc(=O)n(CC)c2n1	0%	32µM*	·	-7%	-28%	-2%
Cc1cccc(N2CCN(C(=O)C3CCN(S(=O)(=O)c4cccc5nsnc45)CC3)CC2C)c1 (stereo unspecified)	14%	25µM*	-2%	-23%	9%	1%
COCCn1c(=O)c(-c2cccc(Cl)c2)nc2cncnc21	-3%	22%	1%	-1%	-15%	-2%[9.22 µM]
CN(C)c1ccc(-c2ccc3ncnc(N4CCNCC4)c3c2)cc1	1%	13µM*	-1%	-6%	-27%	0%[9.22 µM]
CCCCCC[C@@H]([C@H](C)O)n1cnc2c(N)ncnc21	10%	-5%	-2%	-3%	-3%	0%
Cc1ccc(-c2cc3c(nn2)-c2ccccc2C3=O)cc1	3%[9.17 µM]	1µM*	-1%[0.0738 µM]	-30%[11 µM]	?	2%
[O-][n+]1c(CN2CCCCC2)nc2cccc3c2c1-c1ccccc1-3	-1%[9.17 µM]	0%[11.4 µM]	0%[9.22 µM]	13%[11 µM]	20%[11.5 µM]	7%[9.22 µM]
O=C1NC(c2ccco2)Nc2ccccc21 (stereo unspecified)	-3%	-20%	·	-9%	-1%	1%
C[N+](C)(C)CC(=O)N/N=C\c1c(O)ccc2ccccc12	-2%[9.17 µM]	17%[11.4 µM]	4%[9.22 µM]	3.2µM*	12%[11.5 µM]	0%[9.22 µM]
Cc1ccc(Nc2nc(C)c(CCC(C)C)c(=O)[nH]2)cc1	2%	16%	-1%	-1%	3%	3%
COc1ccc(OC)c(Nc2nc(-c3cccs3)cs2)c1	17%	16µM*	7%	-13%	?	-1%
C[C@@]12C(=O)OC(=O)[C@@]1(C)C1CCC2O1	·	·	·	·	3.2µM*	·
COc1ccc(Oc2ncc3nc(-c4cccc(C#N)c4)c(=O)n(Cc4cccc(OC)c4)c3n2)cc1	-4%	10µM*	-1%	-7%	-7%	5%[9.22 µM]
c1ccc(-c2oc3ncnc(NCCN4CCOCC4)c3c2-c2ccccc2)cc1	11%	104%	1%	-13%	?	-3%
CCOC(=O)c1c(C)oc2ccc(NS(=O)(=O)c3ccc4c5c(cccc35)C(=O)N4)cc12	3%	7.9µM*	6%	-3%	?	3%
CCCC(=O)Nc1ncnc2c1ncn2[C@@H]1O[C@@H]2COP(=O)(O)O[C@H]2[C@H]1OC(=O)CCC	1%	40µM*	·	-4%	-10%	-6%[20.6 µM]
